Measurements from PubChem BioAssay (EPA / NIEHS).
Inconclusive results are not listed. Activity calls are given as the source filed them. How the source made its calls: active means hit-call score of the fitted dose curve at least 0.9, where 1 is the maximum; inconclusive means response in the unintended direction; inactive means score below 0.9.

How the values were obtained:
[1] = TOX21_p53_BLA_p2_viability: Viability Assessment in the Tox21 HCT-116 p53 Agonism Beta-lactamase Assay, Phase 2 (AID 2283591);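 further: compound exposure lasted 16 h at 37 °C; actives lower the ATP signal meaning cytotoxicity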
Outline: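 HCT116 p53-bla cells, 4000/well, dosed after 5 h plating (217-fold dilution of DMSO stocks) and incubated 16 h at 37C. Viability taken as cellular ATP by CellTiter-Glo luminescence after 30 min RT; signal loss marks cytotoxicity.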

[2] = target: Cellular tumor antigen p53 (Homo sapiens) (UniProt P04637); assay: TOX21_p53_BLA_p2_ratio: Tox21 HCT-116 p53 Agonism Beta-lactamase Assay, Ratio, Phase 2 (AID 2283592)
Outline: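 In this cell-based reporter format, HCT116 cells were dosed with chemicals delivered from DMSO by 217-fold dilution and incubated 16 h at 37C. Emission at 460 and 530 nm after 2 h CCF4-AM loading provided the ratio, fitted upward versus DMSO.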

[3] = TOX21_p53_BLA_p3_viability: Viability Assessment in the Tox21 HCT-116 p53 Agonism Beta-lactamase Assay, Phase 3 (AID 2283593);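 further: cells exposed to compound for 16 h before reading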
Outline: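 HCT116 cells, 4000/well, dosed 5 h after plating by pin transfer (217-fold dilution from DMSO stock) and incubated 16 h at 37C, 5% CO2. Viability read as ATP luminescence with CellTiter-Glo after 30 min at room temperature.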

[4] = TOX21_p53_BLA_p4_viability: Viability Assessment in the Tox21 HCT-116 p53 Agonism Beta-lactamase Assay, Phase 4 (AID 2283597);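 further: hits lower the luminescence signal meaning cytotoxicity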
Outline: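 We seeded HCT116 p53 reporter cells at 4000/well and waited 5 h. We then added compounds in DMSO at a 217-fold dilution and incubated for 16 h. Viability was read as CellTiter-Glo luminescence after 30 min at RT.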

[5] = target: Cellular tumor antigen p53 (Homo sapiens) (UniProt P04637); assay: TOX21_p53_BLA_p5_ratio: Tox21 HCT-116 p53 Agonism Beta-lactamase Assay, Ratio, Phase 5 (AID 2283599)
Outline: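 HCT-116 p53-bla cells (4000/well) plated 5 h, dosed with compound (217-fold DMSO dilution) for 16 h at 37 C; CCF4-AM substrate 2 h at room temperature. Activity is the 460/530 nm emission ratio (405 nm excitation), fitted in gain-of-signal direction versus DMSO.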

[6] = TOX21_p53_BLA_p5_viability: Viability Assessment in the Tox21 HCT-116 p53 Agonism Beta-lactamase Assay, Phase 5 (AID 2283600)
Outline: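 Compounds, pinned from DMSO at 217-fold dilution, were left on the cells for 16 h. The viability endpoint was ATP content measured by CellTiter-Glo luminescence, where falling signal reflects cytotoxicity.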

[7] = target: Cellular tumor antigen p53 (Homo sapiens) (UniProt P04637); assay: TOX21_p53_BLA_p4_ratio: Tox21 HCT-116 p53 Agonism Beta-lactamase Assay, Ratio, Phase 4 (AID 2283601)
Outline: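 HCT-116 p53 beta-lactamase reporter cells (4000/well) preincubated 5 h, then compound (217-fold dilution of DMSO stock) for 16 h at 37C. CCF4-AM substrate added 2 h at room temperature; 460/530 nm emission ratio fitted upward versus DMSO.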

[8] = target: Cellular tumor antigen p53 (Homo sapiens) (UniProt P04637); assay: TOX21_p53_BLA_p3_ratio: Tox21 HCT-116 p53 Agonism Beta-lactamase Assay, Ratio, Phase 3 (AID 2283596)
Outline: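 HCT116 p53-bla cells (4000/well) given compound in DMSO (217-fold dilution) after 5 h, incubated 16 h at 37C. CCF4-AM substrate 2 h at room temperature; 460/530 nm emission ratio, gain fitted against DMSO.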

Measured: outcome

Chain of Cellular tumor antigen p53 (Homo sapiens) (P04637 whole entry, looked up): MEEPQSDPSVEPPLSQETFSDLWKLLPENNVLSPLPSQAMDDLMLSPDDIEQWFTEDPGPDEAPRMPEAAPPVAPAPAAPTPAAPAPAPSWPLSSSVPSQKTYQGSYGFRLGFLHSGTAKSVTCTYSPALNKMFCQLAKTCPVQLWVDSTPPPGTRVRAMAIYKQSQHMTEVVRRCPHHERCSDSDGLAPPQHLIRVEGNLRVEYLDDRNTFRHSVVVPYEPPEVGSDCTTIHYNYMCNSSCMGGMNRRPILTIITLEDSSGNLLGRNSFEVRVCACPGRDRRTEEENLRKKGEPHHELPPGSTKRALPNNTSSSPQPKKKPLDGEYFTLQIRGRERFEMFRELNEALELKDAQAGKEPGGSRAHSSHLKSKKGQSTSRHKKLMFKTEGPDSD

O=C(NCc1cccnc1)Nc1ccc([N+](=O)[O-])cc1
not listed: [8]
inactive: all other assays above

Cc1nnc2n1-c1ccc(Cl)cc1C(c1ccccc1Cl)=NC2
inactive: [1] | [2] | [3] | [4] | [6]

CN1[C@@H]2CC[C@H]1CC(OC(=O)c1cc(Cl)cc(Cl)c1)C2 (stereo partly specified)
not listed: [8]
inactive: all other assays above

CCCCCCC#N
not listed: [8]
inactive: all other assays above

CCCC[P+](CC)(CCCC)CCCC (tested in a mixture with another compound)
not listed: [8]
inactive: all other assays above

OC(c1ccccc1)(c1ccccc1)C1CN2CCC1CC2 (stereo unspecified)
not listed: [5] | [8]
inactive: all other assays above

CC(C)(C)NCC(O)c1cc(Cl)c(N)c(Cl)c1 (stereo unspecified)
inactive: [1] | [2] | [3] | [8] | [7]

c1ccc(C2CC2)c(OCC2=NCCN2)c1
not listed: [8]
inactive: all other assays above
